# Several values for one entry are separate records, joined by “and”; a condition that tells them apart may be missing. Equal entries are not always repeated. Activity calls are given as the source filed them. The calls were made as follows: active = hit-call score of the fitted dose curve at least 0.9, where 1 is the maximum; inactive = score below 0.9.
# Read-out: Interleukin 17F (IL17F), IL17F (gene 112744)
# Experiment: BSK_BT_xIL17F: BioMAP Diversity Plus: BT Assay for Interleukin 17F (IL17F) Biomarker Activity (AID 2284243)
# Details: primary human B cells with PBMC
# Protocol: BSK_BT is a cell-based, multiplexed-readout assay that uses B cell and peripheral blood mononuclear cells, a human vascular primary cell co-culture, with measurements taken at 24 hours after chemical dosing in a microplate: 96-well plate.BSK_BT_xIL17F is an assay component measured in the BSK_BT assay. It measures secreted IL-17F related to regulation of gene expression using LumineX xMAP technology.Data from the assay component BSK_BT_xIL17F was analyzed at the endpoint, BSK_BT_xIL17F, in the positive analysis fitting direction relative to DMSO as the negative control and baseline of activity. Using a type of cytokine quantitation reporter, gain or loss-of-signal activity can be used to understand protein changes. To generalize the intended target to other relatable targets, this assay endpoint is annotated to the 'cytokine' intended target family, where the subfamily is 'interleukins'.
# The levels of cell surface (or secreted, indicated by the prefix "s") biomarker endpoints were measured by ELISA. Overt cytotoxicity to cells in confluent adherent cultures (all systems other than the BT system) was assessed by measuring total protein levels using sulforhodamine B (SRB) staining in parallel cultures at the time of biomarker measurements, indicated as SRB endpoints. For proliferation assays for adherent cell types, individual cell types are cultured at sub-confluence and relative cell numbers quantified by SRB staining at time points optimized for each system (48 h: 3C and CASM3C systems; 72 h: BT and HDF3CGF systems; 96 h: SAg system). SRB was performed by staining cells with 0.1% SRB after fixation with 10% TCA and reading wells at 560 nm.Viability and proliferation of PBMC (T cells) was quantified by Alamar Blue reduction for the SAg and BT systems. For PBMC viability (referred to as PBMC Cytotoxicity within the assay endpoint names), cells were plated (75,000/well in a 96-well plate) and then chemical samples added for 1 h before addition of activators, SEB and TSST-1 (20 ng/mL final concentration each). Cells were incubated for 90 h. Then, Alamar Blue (20 uL/well) (Invitrogen, Cat DAL1100) was added for 6 h, and the plates were read with a fluorescence microplate reader at 546/580 nm (excitation/emission). For PBMC proliferation, cells were plated and activated as above but incubated for only 16 h prior to addition of Alamar Blue. Plates were read after 6 h.
Compound,outcome,AC50
C=C1CC/C=C(\C)CC[C@@H]2[C@@H]1CC2(C)C,inactive,
OCC(F)(OC(F)(F)C(F)(OC(F)(F)C(F)(F)C(F)(F)F)C(F)(F)F)C(F)(F)F (stereo not given),,5.47 µM (active) and 5.77 µM (active)
OCCN1CCOCC1,inactive,
CC(=O)OC(C)(C)C1CC=C(C)CC1 (stereo not given),inactive,
COc1ccccc1NC(=O)CC(C)=O,inactive,
CC(C)(C)c1cccc(O)c1,inactive,
CCOC(=O)C=Cc1ccccc1,inactive,
c1ccc(Sc2ccccc2)cc1,inactive,
CC1(C)[C@H](C=C(Cl)Cl)[C@H]1C(=O)OCc1cccc(Oc2ccccc2)c1,inactive,
C=C(C)C(=O)OCCC(F)(F)C(F)(F)C(F)(F)C(F)(F)C(F)(F)C(F)(F)C(F)(F)C(F)(F)F,inactive,
CCOC(=O)CCCCCCCCC(=O)OCC,inactive,
O=C(O)C(F)(F)C(F)(F)C(F)(F)C(F)(F)C(F)(F)C(F)(F)C(F)(F)C(F)F,inactive,
CC1=CC(C)C(C=O)C(C)C1 (stereo not given) (tested in a mixture with another compound),inactive,
C=C(F)C(=O)OC(C(F)(F)F)C(F)(F)F,inactive,
O=C1OC2(c3ccc(O)cc3Oc3cc(O)ccc32)c2ccccc21,inactive,
NC(=O)c1c(Cl)cccc1Cl,inactive,
CCCCCCCC1CCCC1=O (stereo not given),inactive,
CC(C)Cc1ccc(C(C)C(=O)O)cc1 (stereo not given),inactive,
O=S1(=O)CC(Cl)(Cl)C(Cl)(Cl)C1,,0.515 µM (active)
O=C(O)C(F)(F)OC(F)(F)C(F)(F)OC(F)(F)C(F)(F)C(F)(F)C(F)(F)F,inactive,
O=S(=O)(O)C(F)(F)C(F)(F)OC(F)(F)C(F)(F)F,inactive,
c1ccc2c(c1)-c1ccc3ccc4cccc5cc-2c1c3c45,inactive,
CCCCCCCCCC(=O)OCC,inactive,
CCCCCCCCCCCCS,inactive,
Nc1ccc(N)c([N+](=O)[O-])c1,inactive,
CCC(=O)OCC=Cc1ccccc1,inactive,
CC=CC(=O)C1=C(C)C=CCC1(C)C,inactive,
C=CC(=O)OCC(CO)(COC(=O)C=C)COC(=O)C=C,,1.15 µM (active)
CC(=O)CCC=C(C)CCC=C(C)C,inactive,
CC(=O)OCC=C(C)CCC=C(C)CCC=C(C)C,,30.3 µM (active)

# Reference: PubChem BioAssay (EPA / NIEHS)
